# Sm TGR inh = inhibitors of Schistosoma mansoni thioredoxin glutathione reductase; AID 485364; Q962Y6; purified TGR, DTNB reduction, TNB absorbance 405 nm; Potency, µM (series often up to 114 µM), inactives show at the highest dose activity change, negative = inhibition, hits mostly inhibitors; 360,000 tested, 3% active; further: nearly all actives have a fitted effect of over 60% in size
#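 First, TGR (20 nM dispensed) and NADPH were mixed with compound. Second, a 15 min room-temperature incubation followed. Third, further NADPH and then DTNB were added to start the reaction. Finally, TNB absorbance was monitored kinetically.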
# AmpC detergent = blocks E. coli AmpC beta-lactamase in detergent assay; P00811; AmpC hydrolysis of nitrocefin, absorbance 480 nm, 0.01% Triton; Potency, µM (titrated, usually from 114 µM), for inactives: top-dose activity change, negative = inhibition, actives largely listed as inhibitors; 370,000 tested, 0.041% active;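 further: 0% = no-compound wells and -100% = no-enzyme wells; nearly all actives have a fitted effect of over 25% in size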
# Target sequence (P00811 whole entry, looked up): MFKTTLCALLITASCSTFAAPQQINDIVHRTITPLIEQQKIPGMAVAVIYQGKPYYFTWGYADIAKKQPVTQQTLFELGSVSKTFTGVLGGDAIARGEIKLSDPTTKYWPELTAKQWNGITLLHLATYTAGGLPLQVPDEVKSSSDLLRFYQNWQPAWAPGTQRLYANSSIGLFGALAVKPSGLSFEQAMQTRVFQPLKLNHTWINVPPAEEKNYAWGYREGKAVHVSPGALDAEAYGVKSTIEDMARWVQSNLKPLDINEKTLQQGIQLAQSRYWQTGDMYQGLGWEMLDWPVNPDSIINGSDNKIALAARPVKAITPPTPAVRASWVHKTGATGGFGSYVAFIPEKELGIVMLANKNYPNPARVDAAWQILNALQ
#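 20 mM phosphate pH 7.0 + 0.01% (detergent screen) or 0.0001% Triton X-100; 5.3 nM AmpC reagent; cpd preinc 15 min RT; nitrocefin (800 uM stock) to start; A480 q20 s × 4 min; Activity was normalised to no-enzyme and no-compound control wells.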
# AmpC inh no detg = blocks E. coli AmpC beta-lactamase in detergent-free assay; AmpC nitrocefin hydrolysis, absorbance 480 nm, 0.0001% Triton; Potency, µM (titrated, usually from 57.1 µM), without a hit: at the top dose activity change, negative = inhibition, most hits filed as inhibitors; AID 485341; P00811; 330,000 tested, 0.52% active;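 further: plate controls were no compound for no effect and no enzyme for full effect; nearly all actives have a fitted effect of over 20% in size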
#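 AmpC (5.3 nM in the dispensed reagent) in 20 mM phosphate pH 7.0 with 0.01% (detergent screen) or 0.0001% Triton X-100 was preincubated with compounds for 15 min at room temperature. Nitrocefin was then added from an 800 uM solution, and hydrolysis was followed at 480 nm.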
# Giardia FBPA inh-1 = blocks Giardia fructose-bisphosphate aldolase activity; 290,000 tested, 0.71% active; purified Giardia FBPA; AID 2451; A8B2U2; Potency, µM (series often up to 59.6 µM), without a hit: top-dose activity, negative = inhibition, usual class: inhibitors; further: nearly all actives have a fitted effect of over 55% in size
#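 40 nM FBPA preincubated 10 min at RT with compound (up to 57.5 uM final), then substrate plus GAPDH/TPI/NAD/arsenate coupling and diaphorase/resazurin added. Fluorescence read after 20 min at RT, 525/598 nm.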
# Giardia growth = Giardia lamblia growth inhibition | shares compounds with Giardia FBPA inh-1 | Giardia lamblia trophozoite growth inhibition | Potency, µM (doses to about 57.5 µM), for the others: at the highest dose activity change, negative = inhibition, usual class: inhibitors | 1,500 tested, 5% active | AID 2785;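 further: trophozoites exposed to compound for 48 h at 37 °C; nearly all actives have a fitted effect of over 70% in size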
# Mammal cell tox = mammalian cytotoxicity of Giardia aldolase inhibitor hits. shares compounds with Giardia FBPA inh-1. mammalian cell viability counter-screen, qHTS. Potency, µM (series often up to 57.5 µM), for inactives: at the top dose viability change, negative = toxicity, actives largely listed as inhibitors. 1,500 tested, 4% active. AID 2786;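 further: Chinese hamster ovary cells used as mammalian cytotoxicity surrogate; viability measured as cellular ATP by luminescence; compound exposure lasted 48 h before reading; nearly all actives have a fitted effect of over 60% in size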
# Giardia FBPA inh-2 = confirmation of Giardia fructose-bisphosphate aldolase inhibitors | shares compounds with Giardia FBPA inh-1 | purified Giardia aldolase enzyme activity, qHTS | Potency, µM (titrated, usually from 57.5 µM), for inactives: top-dose activity change, negative = inhibition, most hits filed as inhibitors | 1,500 tested, 5% active; further: nearly all actives have a fitted effect of over 45% in size
# Rabbit FBPA inh = blocks rabbit muscle aldolase in Giardia aldolase selectivity test; shares compounds with Giardia FBPA inh-1; Rabbit muscle FBPA enzyme inhibition, selectivity counter-screen; Potency, µM (titrated, usually from 57.5 µM), for the others: at the highest dose activity, negative = inhibition, hits mostly inhibitors; 1,500 tested, 4% active; AID 2794; further: nearly all actives have a fitted effect of over 60% in size
# Target sequence (P00883 whole entry, looked up): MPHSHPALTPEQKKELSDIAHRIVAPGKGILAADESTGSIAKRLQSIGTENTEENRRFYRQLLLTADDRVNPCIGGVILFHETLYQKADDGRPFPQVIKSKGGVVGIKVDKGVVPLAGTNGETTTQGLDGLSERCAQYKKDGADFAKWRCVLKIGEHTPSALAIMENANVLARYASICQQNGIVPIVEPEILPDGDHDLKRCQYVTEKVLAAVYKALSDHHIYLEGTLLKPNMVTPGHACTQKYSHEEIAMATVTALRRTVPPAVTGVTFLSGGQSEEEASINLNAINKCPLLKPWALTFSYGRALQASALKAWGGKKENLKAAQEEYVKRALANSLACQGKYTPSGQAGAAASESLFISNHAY
# GAPDH coupling = GAPDH inhibition flagged for Giardia aldolase hits. 1,500 tested, 6% active. shares compounds with Giardia FBPA inh-1. GAPDH coupling enzyme counterscreen, biochemical, qHTS. Potency, µM (highest dose often 57.5 µM), inactives show at the highest dose activity change, negative = inhibition, actives largely listed as inhibitors; further: nearly all actives have a fitted effect of over 55% in size
# The depositor's hits bear a star; ? = inconclusive; . = no result shown; [ ] = dose if it differs, or a comment. Hits are enriched below; roughly 3.6% of the tested compounds scored in any of these assays. The call rests on the fitted dose curve; in most records, active means well fitted curve in the direction sought with a large enough effect; inconclusive means small, poorly fitted or top-dose-only effect, or another doubt; inactive means no such curve, though single readings can be large; an effect the other way counts as inactive or inconclusive. Unless noted, on the % scale 0 is the no-effect control and ±100 the full control effect; potency means the concentration at half of the fitted maximal effect.
SMILES,Sm TGR inh,AmpC detergent,AmpC inh no detg,Giardia FBPA inh-1,Giardia growth,Mammal cell tox,Giardia FBPA inh-2,Rabbit FBPA inh,GAPDH coupling
O=C(NNC(=O)c1ccccn1)c1cccc([N+](=O)[O-])c1,1%,-4%,-9%,10µM*,?,?,-1%,-6%,-26%
COc1cccc(N=Nc2c(C)[nH]n(-c3ccccc3)c2=O)c1,0%,?,-27%,3.5µM*,-16%[38.3 µM],-3%,-11%,5%,-5%
O=C(Nc1ccccc1)c1cccc(N2C(=O)C3C4CC(C(Br)C4Br)C3C2=O)c1 (stereo unspecified),-16%,3%,-14%,-9%,.,.,.,.,.
Cc1nnc2ccc(-c3ccc(NS(=O)(=O)c4ccc(Cl)s4)cc3)nn12,7%,15%,-18%,.,.,.,.,.,.
COc1ccccc1/C=C/CN1CCC(Oc2ccc(C(=O)N3CCCC3)cc2)CC1,-3%,-12%,84%,3%,.,.,.,.,.
Cc1nc2ccc(NC(=O)Cc3ccccc3F)cc2s1,.,5%,3%,0%,.,.,.,.,.
CC(=O)Nc1ccc(-c2sc(Nc3cccc4ccccc34)n[n+]2-c2ccccc2)cc1,-3%,-13%,1%,16µM*,32%,6%,7%,3%,13%
CC1=CN(S(=O)(=O)c2ccc(C)cc2)C[C@@H]2[C@H]3CC[C@H](C3)[C@H]12,.,.,-21%,.,.,.,.,.,.
O=C(CNC(=O)c1cccnc1)N=Nc1c(O)[nH]c2c(Br)cc(Br)cc12,2%,-6%,-35%,28µM*,-1%[10.4 µM],-6%,7%,17%,12%
COc1ccc(CN2CCN(C(=O)c3cccc(OC)c3OC)CC2)cc1OC,1%,-7%,6%,20µM*,12%,1%,8%,4%,8%
CCN(CC)S(=O)(=O)c1ccc(C(=O)NC(=S)N(CCC#N)Cc2cccnc2)cc1,2%,1%,-16%,13µM*,?,5%,4%,5%,10%
CN(C)c1oc(-c2ccccc2Cl)nc1C#N,-2%,0%,-8%,4%,.,.,.,.,.
O=c1oc2c3c4c(cc2s1)CCCN4CCC3,?,-12%,-22%,?,.,.,.,.,.
CCCc1nc2ccccc2c(NC(=O)CN(CC)CC)c1CC,-6%,2%,-5%,16µM*,7%[10.4 µM],9%,-2%,8%,11%
CN1C(=O)/C(=C2\SC(=S)N(NC(=O)c3cccnc3)C2=O)c2ccccc21,-32%,-13%,-31%,7.1µM*,11µM*,7%,-3%,6%,-4%
CCn1c2c(c(=O)n3ncc(C(=O)Nc4ccc(OC(F)(F)F)cc4)c13)CN(Cc1ccc(OC)cc1)CC2,9%,15%,.,.,.,.,.,.,.
CCN(Cc1nc2ccccc2c(=O)[nH]1)Cc1nc2ccsc2c(=O)[nH]1,-2%,-5%,-18%,0.79µM*,8%[38.3 µM],-27%,-13%,-22%,?
COC(=O)c1sc(NC(=S)NC(=O)c2cc(OC)c(OC)c(OC)c2)nc1C,-25%,-11%,-11%,3.2µM*,2%[10.4 µM],-8%,7%,7%,10%
COC(=O)c1cc(C)nc2c1C(=O)C(=O)C=C2N1CCOCC1,?,1%,-15%,0.25µM*,25µM*,20µM*,1.3µM*,1.4µM*,1.4µM*
CCOC(=O)Cc1csc(NC(=S)NC(=O)c2cccc([N+](=O)[O-])c2)n1,-14%,-4%,-25%,4.5µM*,?,4%,12%,4%,11%
O=C(Nc1cc(Cl)ccc1Cl)N1CCCC1,8%,-1%,-6%,2%,.,.,.,.,.
O=C(Nc1ccccc1C(F)(F)F)N1CCC(N2CCCCC2)CC1,-5%,-11%,4%,9%,.,.,.,.,.
CCN(CC)CC(=O)Nc1cc(N(C)C)nc2ccccc12,1%,3%,-15%,5.6µM*,?,-1%,5%,5%,15%
NC(=S)N/N=C1\c2ccccc2-c2c(C(=O)O)cccc21,2%,-2%,-42%,4µM*,4%[10.4 µM],2%,6%,3%,11%
COCCNc1nc(-c2ccccc2CN(C)C)nc2ccccc12,.,.,.,1%,.,.,.,.,.
SMILES,Sm TGR inh,AmpC detergent,AmpC inh no detg,Giardia FBPA inh-1,Giardia growth,Mammal cell tox,Giardia FBPA inh-2,Rabbit FBPA inh,GAPDH coupling
Cc1cccc(-n2ncc3c(N4CCN(CCO)CC4)ncnc32)c1,6%,3%,.,.,.,.,.,.,.
CCN1CCN(CC(=O)Nc2ccc(OC(F)(F)F)cc2)CC1,0%,-16%,0%,18µM*,83%,4%,3%,7%,-11%
CN1CCN(c2ncc3nc(-c4ccc(F)cc4)c(=O)n(C4CC4)c3n2)CC1,.,.,.,-28%,.,.,.,.,.
Cc1ccc(C)c(/C=N/Nc2nc3ccccc3c(=O)n2O)c1,15%,0%,-20%,16µM*,?,-6%,-20%,-11%,-15%
O=C(O)c1ccc2cccc(O)c2n1,-9%,-5%,-21%,2.2µM*,?,21%,?,-28%,?
COC(=O)c1ccccc1NC(=O)c1nc(S(=O)(=O)Cc2cccc(C)c2)ncc1Cl,?,19%,.,.,.,.,.,.,.
COc1ccc(N2CCN(C(c3cc4cc(C)ccc4[nH]c3=O)c3nnnn3Cc3ccccc3)CC2)cc1 (stereo unspecified),?,-6%,0%,?,.,.,.,.,.
COc1cc(/C=C(\C#N)C(=O)c2c[nH]c3ccccc23)cc(OC)c1O,-2%,7%,-34%,7.9µM*,-18%,3%,2µM*,?,?
Cc1ccc(N2CCN(C(=S)c3ccc(-c4cccc([N+](=O)[O-])c4)o3)CC2)cc1,-1%,-15%,-37%,16µM*,-17%[10.4 µM],-14%,-1%,-5%,6%
CC(NC(=O)c1ccccc1SCC(=O)N1CCCC1)c1ccc(F)cc1 (stereo unspecified),-10%,0%,-32%,.,.,.,.,.,.
CCOC(=O)c1ccc(NC(=O)CS(=O)(=O)Cc2nc(-c3ccc(C)cc3)oc2C)cc1,-29%,-4%,.,.,.,.,.,.,.
COC(=O)[C@@H](NCc1cccc(CN[C@H](C(=O)OC)c2ccccc2)c1)c1ccccc1,16%,?,119%,13%,.,.,.,.,.
Cc1cccc(OC(=O)CSc2nnc(CNC(=O)c3ccccc3)o2)c1C,-6%,1%,.,.,.,.,.,.,.
COc1ccc(CN2CCN(C(C)C(=O)N(C)Cc3cccc(F)c3)CC2)cc1OC (stereo unspecified),2%,-4%,46%,16µM*,?,3%,6%,6%,9%
O=c1c([N+](=O)[O-])cccn1Cc1cccc(Br)c1,-32%,-3%,-26%,1%,.,.,.,.,.
CCCCCn1cnc2c(=S)nc(N)[nH]c21,-8%,2%,-15%,2.8µM*,97%,-9%,3%,3%,13%

# Screening data from PubChem.
